Results published in PubChem BioAssay (Tox21).
A number with no mark means an inactive call. Results filed as inconclusive are left out. Where a call stands in place of a potency, no number is given. The source made the active and inactive calls. Calls come from the whole dose curve; as a rule, active = well fitted curve in the direction sought with a large enough effect in the repeat runs; inconclusive = weak or mixed curves; inactive = no such curve, though single readings can be large; an effect the other way counts as inactive or inconclusive.

Key:
[1] = qHTS RealTime-Glo MT Cell Viability Assay in HEK293 cells - 32 hour (AID 1224868); note: top concentration of the series differs between compounds; nearly all actives have a fitted effect of over 50% in size
Summary of the method: (§1)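 HEK293 cells seeded with NanoLuc/prosubstrate reagent, rested 5 h at 37 C, then dosed and kept at 37 C up to 40 h. Nonlytic real-time luminescence from viable cells read at 0, 8, 16, 24, 32 and 40 h.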

[2] = A CellTox Green Cytotoxicity Assay to monitor cytotoxicity in HEK293 cells - 0 hour (AID 1224869); note: nearly all actives have a fitted effect of over 50% in size
Summary of the method: (§2)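 Tox21 screen in HEK293: membrane-impermeant cyanine dye fluoresces on binding dead-cell DNA; compound pinned 5 h post-seeding, plates held at 37 C, signal read repeatedly through 40 h.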

[3] = qHTS RealTime-Glo MT Cell Viability Assay in HepG2 cells - 40 hour (AID 1224870); note: nearly all actives have a fitted effect of over 50% in size
Summary of the method: (§3)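 Real-time viability: cells seeded at 600 per well together with NanoLuc and cell-permeant prosubstrate, compounds added after 5 h incubation. Luminescence tracked at 0, 8, 16, 24, 32 and 40 h of exposure.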

[4] = A CellTox Green Cytotoxicity Assay to monitor cytotoxicity in HEK293 cells - 40 hour (AID 1224871); note: nearly all actives have a fitted effect of over 45% in size
Summary of the method: as §2

[5] = qHTS RealTime-Glo MT Cell Viability Assay in HEK293 cells - 16 hour (AID 1224872); note: top concentration of the series differs between compounds; nearly all actives have a fitted effect of over 50% in size
Summary of the method: as §1

[6] = qHTS RealTime-Glo MT Cell Viability Assay in HepG2 cells - 8 hour (AID 1224873); note: nearly all actives have a fitted effect of over 55% in size
Summary of the method: as §3

[7] = qHTS RealTime-Glo MT Cell Viability Assay in HEK293 cells - 40 hour (AID 1224874); conditions: RealTime-Glo luminescence, active compounds read low; note: nearly all actives have a fitted effect of over 50% in size
Summary of the method: (§4)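 HEK293 + NanoLuc + prosubstrate, 600 cells/well; 5 h, 37 C/5% CO2; compound 23 nL in DMSO by pintool; 37 C; luminescence read at 0, 8, 16, 24, 32 and 40 h time points.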

[8] = A CellTox Green Cytotoxicity Assay to monitor cytotoxicity in HEK293 cells - 24 hour (AID 1224875); note: series mostly up to about 77 µM; nearly all actives have a fitted effect of over 45% in size
Summary of the method: as §2

[9] = A CellTox Green Cytotoxicity Assay to monitor cytotoxicity in HepG2 cells - 16 hour (AID 1224876); note: nearly all actives have a fitted effect of over 45% in size; note: potency is the fitted concentration of half-maximal effect
Summary of the method: (§5)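 Measurements at 0, 8, 16, 24, 32 and 40 h of treatment captured CellTox Green fluorescence in HepG2 cells that had been co-plated with reagent and preincubated 5 h at 37 C/5% CO2.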

[10] = qHTS RealTime-Glo MT Cell Viability Assay in HepG2 cells - 32 hour (AID 1224877); note: nearly all actives have a fitted effect of over 55% in size
Summary of the method: (§6)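 HepG2 cells (600/well) were dispensed with RealTime-Glo reagents, incubated 5 h at 37 °C, then treated with compounds in DMSO for up to 40 h. Nonlytic NanoLuc luminescence reflecting viable cells was read at each stated time point.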

[11] = A CellTox Green Cytotoxicity Assay to monitor cytotoxicity in HepG2 cells - 24 hour (AID 1224878); note: nearly all actives have a fitted effect of over 45% in size
Summary of the method: as §5

[12] = A CellTox Green Cytotoxicity Assay to monitor cytotoxicity in HepG2 cells - 40 hour (AID 1224879); note: nearly all actives have a fitted effect of over 40% in size
Summary of the method: as §5

[13] = qHTS RealTime-Glo MT Cell Viability Assay in HEK293 cells - 0 hour (AID 1224880)
Summary of the method: as §4

[14] = A CellTox Green Cytotoxicity Assay to monitor cytotoxicity in HEK293 cells - 32 hour (AID 1224881); note: nearly all actives have a fitted effect of over 40% in size
Summary of the method: as §2

[15] = A CellTox Green Cytotoxicity Assay to monitor cytotoxicity in HepG2 cells - 0 hour (AID 1224882); note: nearly all actives have a fitted effect of over 35% in size
Summary of the method: as §5

[16] = A CellTox Green Cytotoxicity Assay to monitor cytotoxicity in HEK293 cells - 8 hour (AID 1224884); note: nearly all actives have a fitted effect of over 35% in size
Summary of the method: as §2

[17] = qHTS RealTime-Glo MT Cell Viability Assay in HepG2 cells - 16 hour (AID 1224885); note: nearly all actives have a fitted effect of over 50% in size
Summary of the method: as §6

[18] = qHTS RealTime-Glo MT Cell Viability Assay in HEK293 cells - 8 hour (AID 1224887)
Summary of the method: as §4

[19] = A CellTox Green Cytotoxicity Assay to monitor cytotoxicity in HepG2 cells - 32 hour (AID 1224883); note: nearly all actives have a fitted effect of over 50% in size
Summary of the method: as §5

[20] = qHTS RealTime-Glo MT Cell Viability Assay in HEK293 cells - 24 hour (AID 1224886)
Summary of the method: as §1

Compound | outcome [1] | outcome [2] | outcome [3] | Potency [4] | outcome [5] | outcome [6] | max response [7] | Potency [8] | Potency [9] | outcome [10] | Potency [11] | Potency [12] | Potency [13] | Potency [14] | Potency [15] | Potency [16] | outcome [17] | outcome [18] | Potency [19] | outcome [20]
CCCCCC(=O)CC | inactive | inactive | inactive | inactive | inactive | inactive | 19.7% | inactive | inactive | inactive | inactive | inactive | inactive | inactive | inactive | inactive | inactive | inactive |  | 
CCCCCCCCCCCCCC(=O)OCC | inactive | inactive | inactive | inactive | inactive | inactive | -1.33% | inactive | inactive | inactive | inactive | inactive | inactive | inactive | inactive | inactive | inactive | inactive | inactive | inactive
CC(CN1CC(=O)NC(=O)C1)N1CC(=O)NC(=O)C1 (configuration not stated) | inactive | inactive | inactive | inactive | inactive | inactive | -4.03% | inactive | inactive | inactive | inactive | inactive | inactive | inactive | inactive | inactive | inactive | inactive | inactive | inactive
COC(=O)c1ccccc1Cl | inactive | inactive | inactive | inactive | inactive | inactive | 2.48% | inactive | inactive | inactive | inactive | inactive | inactive | inactive | inactive | inactive | inactive | inactive | inactive | inactive
Nc1nc(Cl)cc(Cl)n1 | inactive | inactive | inactive | inactive | inactive | inactive | 16.9% | inactive | inactive | inactive | inactive | inactive | inactive | inactive | inactive | inactive | inactive | inactive | inactive | inactive
CCCOc1ccc(C(=O)OCCN(CC)CC)cc1N | inactive | inactive | inactive | inactive | inactive | inactive | 0.981% | inactive | inactive | inactive | inactive | inactive | inactive | inactive | inactive | inactive | inactive | inactive | inactive | inactive
O=c1[nH]c(=O)c2cn[nH]c2[nH]1 | inactive | inactive | inactive | inactive | inactive | inactive | -0.927% | inactive | inactive | inactive | inactive | inactive | inactive |  | inactive | inactive | inactive | inactive | inactive | inactive
CC(C)OCCO | inactive | inactive | inactive | inactive | inactive | inactive | 4.69% | inactive | inactive | inactive | inactive | inactive | inactive | inactive | inactive | inactive | inactive | inactive | inactive | inactive
Cc1ccc(NC(N)=O)cc1 | inactive | inactive | inactive | inactive | inactive | inactive | 11.1% | inactive | inactive | inactive | inactive | inactive | inactive | inactive | inactive | inactive | inactive | inactive | inactive | inactive
COCc1nnc(-c2ccc[n+]([O-])c2)n1-c1c(Cl)c(Cl)cc2[nH]c(=O)c(=O)[nH]c12 | inactive | inactive | inactive | inactive | inactive | inactive | -6.51% | inactive | inactive | inactive | inactive | inactive | inactive | inactive | inactive | inactive | inactive | inactive | inactive | 
Cc1ccc2ccccc2n1 | inactive | inactive | inactive | inactive | inactive | inactive | 18.8% | inactive | 138 nM (active) | inactive | inactive |  | inactive | inactive | inactive | inactive | inactive | inactive | inactive | inactive
CC(=O)Nc1ccc(S(=O)(=O)Nc2cc(C)on2)cc1 | inactive | inactive | inactive | inactive | inactive | inactive | 0.358% | inactive |  | inactive | inactive | inactive | inactive | inactive | inactive | inactive | inactive | inactive | inactive | 
CC(C)c1cc(C(C)C)cc(C(C)C)c1 | inactive | inactive | inactive | inactive | inactive | inactive | 5.73% | inactive | inactive | inactive | inactive |  | inactive | inactive | inactive | inactive | inactive | inactive | inactive | inactive
C=CCON/C(CCC)=C1\C(=O)CC(C)(C)C(C(=O)OC)=C1O | inactive | inactive | inactive | inactive | inactive | inactive | 3.04% | inactive |  | inactive |  |  | inactive | inactive |  | inactive | inactive | inactive |  | inactive
